Data taken from the supplement of paper PMC11732987, “Enantioselective OTUD7B fragment discovery through chemoproteomics screening and high-throughput optimisation” (Communications Chemistry, 2025).

Assays:
Test in all cases: log2 ratio of Biotin-Ahx-Ub-VS probe labelling (fragment/DMSO); higher = less target engagement (more negative = stronger competition), active = hit call of the paper (q ≤ 0.05, log2 ratio ≤ -1)
Conditions in all cases: compound concentration: 200 uM; treatment time: 3 h
[1] = target: USP34 (UniProt Q70CQ2)
How it was run: (§1)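 Global-median-normalised Spectronaut label-free quantities were compared by unpaired t-test, and values are average log2 ratios of fragment over vehicle. Only proteins with ≥2 unique peptides were used. HEK293T lysate (495 µg per sample) was treated in triplicate with fragment at 200 µM or vehicle for 3 h and then with Biotin-Ahx-Ub-VS at 0.5 µM final for 1 h. Labelled DUBs were then NeutrAvidin-enriched, digested with LysC and trypsin, and run by diaPASEF LC-MS/MS.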

[2] = target: T1, USP36 (UniProt Q9P275)
T1 sequence (whole entry): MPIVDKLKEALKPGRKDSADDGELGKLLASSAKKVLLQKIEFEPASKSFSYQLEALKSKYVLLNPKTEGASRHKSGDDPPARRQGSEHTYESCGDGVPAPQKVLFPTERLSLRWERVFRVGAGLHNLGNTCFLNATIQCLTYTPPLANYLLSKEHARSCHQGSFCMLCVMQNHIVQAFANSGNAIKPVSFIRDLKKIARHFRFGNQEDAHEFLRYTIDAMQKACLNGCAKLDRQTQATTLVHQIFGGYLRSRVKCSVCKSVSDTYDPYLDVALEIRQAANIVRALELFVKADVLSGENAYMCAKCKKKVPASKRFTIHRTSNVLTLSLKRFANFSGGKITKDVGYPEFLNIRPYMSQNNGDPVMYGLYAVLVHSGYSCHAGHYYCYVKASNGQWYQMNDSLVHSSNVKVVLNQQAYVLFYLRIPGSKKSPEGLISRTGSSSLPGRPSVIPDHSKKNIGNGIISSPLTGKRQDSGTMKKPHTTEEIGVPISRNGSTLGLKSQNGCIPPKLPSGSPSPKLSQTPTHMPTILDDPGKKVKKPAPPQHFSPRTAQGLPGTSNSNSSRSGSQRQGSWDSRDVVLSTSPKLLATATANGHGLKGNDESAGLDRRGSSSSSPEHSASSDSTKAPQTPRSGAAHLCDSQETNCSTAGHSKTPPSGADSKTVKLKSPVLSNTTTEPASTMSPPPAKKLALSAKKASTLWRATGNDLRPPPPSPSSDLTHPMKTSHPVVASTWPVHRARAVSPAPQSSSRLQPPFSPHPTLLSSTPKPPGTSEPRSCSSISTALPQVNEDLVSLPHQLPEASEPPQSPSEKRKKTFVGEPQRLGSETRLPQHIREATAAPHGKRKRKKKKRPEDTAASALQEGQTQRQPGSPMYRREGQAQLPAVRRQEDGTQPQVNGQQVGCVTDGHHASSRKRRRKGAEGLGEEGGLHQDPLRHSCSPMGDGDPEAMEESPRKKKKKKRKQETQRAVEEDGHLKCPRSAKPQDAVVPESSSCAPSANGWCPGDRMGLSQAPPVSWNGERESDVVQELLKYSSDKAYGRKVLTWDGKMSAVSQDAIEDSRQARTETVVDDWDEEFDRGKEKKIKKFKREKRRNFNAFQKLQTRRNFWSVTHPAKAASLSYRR
How it was run: as §1

[3] = target: T2, USP38 (UniProt Q8NB14)
T2 sequence (whole entry): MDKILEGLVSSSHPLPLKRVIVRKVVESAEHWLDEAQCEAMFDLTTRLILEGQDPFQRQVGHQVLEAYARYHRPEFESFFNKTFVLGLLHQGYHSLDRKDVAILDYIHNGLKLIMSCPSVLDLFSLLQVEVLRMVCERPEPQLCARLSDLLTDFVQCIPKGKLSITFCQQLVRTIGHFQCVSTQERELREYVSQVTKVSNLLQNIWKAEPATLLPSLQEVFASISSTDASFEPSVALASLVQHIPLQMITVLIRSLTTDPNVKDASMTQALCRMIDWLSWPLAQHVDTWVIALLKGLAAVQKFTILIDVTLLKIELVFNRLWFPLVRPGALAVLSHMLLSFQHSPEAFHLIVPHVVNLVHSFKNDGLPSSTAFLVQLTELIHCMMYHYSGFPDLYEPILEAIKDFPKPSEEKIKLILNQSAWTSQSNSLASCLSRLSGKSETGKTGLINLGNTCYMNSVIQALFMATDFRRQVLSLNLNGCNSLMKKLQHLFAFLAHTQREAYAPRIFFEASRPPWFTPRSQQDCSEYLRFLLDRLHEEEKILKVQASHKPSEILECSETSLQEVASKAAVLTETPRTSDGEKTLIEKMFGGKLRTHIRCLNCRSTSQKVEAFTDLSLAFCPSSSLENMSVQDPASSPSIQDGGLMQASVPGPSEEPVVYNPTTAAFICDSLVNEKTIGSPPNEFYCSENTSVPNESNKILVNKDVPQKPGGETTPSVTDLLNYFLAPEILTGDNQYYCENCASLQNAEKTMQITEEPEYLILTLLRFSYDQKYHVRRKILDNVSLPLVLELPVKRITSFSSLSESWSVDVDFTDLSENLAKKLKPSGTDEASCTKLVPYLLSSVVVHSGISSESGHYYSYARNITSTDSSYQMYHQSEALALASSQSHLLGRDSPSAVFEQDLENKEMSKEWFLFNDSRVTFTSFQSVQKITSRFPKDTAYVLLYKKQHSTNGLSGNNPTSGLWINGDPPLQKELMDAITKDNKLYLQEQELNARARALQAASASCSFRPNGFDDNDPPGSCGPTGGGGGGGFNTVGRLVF
How it was run: as §1

[4] = target: T3, USP39 (UniProt Q53GS9)
T3 sequence (whole entry): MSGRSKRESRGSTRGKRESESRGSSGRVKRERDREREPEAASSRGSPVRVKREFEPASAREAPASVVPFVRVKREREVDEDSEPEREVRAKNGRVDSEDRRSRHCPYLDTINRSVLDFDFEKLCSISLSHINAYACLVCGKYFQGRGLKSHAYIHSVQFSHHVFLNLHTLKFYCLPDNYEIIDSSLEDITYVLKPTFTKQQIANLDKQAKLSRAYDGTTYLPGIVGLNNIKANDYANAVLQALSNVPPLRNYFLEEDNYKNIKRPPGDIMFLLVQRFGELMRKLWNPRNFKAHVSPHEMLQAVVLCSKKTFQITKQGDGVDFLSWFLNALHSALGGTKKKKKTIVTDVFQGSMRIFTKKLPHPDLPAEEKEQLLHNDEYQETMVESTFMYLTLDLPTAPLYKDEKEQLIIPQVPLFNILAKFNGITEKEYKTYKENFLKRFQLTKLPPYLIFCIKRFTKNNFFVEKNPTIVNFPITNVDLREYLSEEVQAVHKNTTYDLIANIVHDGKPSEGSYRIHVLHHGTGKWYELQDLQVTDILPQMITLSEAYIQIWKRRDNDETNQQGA
How it was run: as §1

[5] = target: T4, USP4 (UniProt Q13107)
T4 sequence (whole entry): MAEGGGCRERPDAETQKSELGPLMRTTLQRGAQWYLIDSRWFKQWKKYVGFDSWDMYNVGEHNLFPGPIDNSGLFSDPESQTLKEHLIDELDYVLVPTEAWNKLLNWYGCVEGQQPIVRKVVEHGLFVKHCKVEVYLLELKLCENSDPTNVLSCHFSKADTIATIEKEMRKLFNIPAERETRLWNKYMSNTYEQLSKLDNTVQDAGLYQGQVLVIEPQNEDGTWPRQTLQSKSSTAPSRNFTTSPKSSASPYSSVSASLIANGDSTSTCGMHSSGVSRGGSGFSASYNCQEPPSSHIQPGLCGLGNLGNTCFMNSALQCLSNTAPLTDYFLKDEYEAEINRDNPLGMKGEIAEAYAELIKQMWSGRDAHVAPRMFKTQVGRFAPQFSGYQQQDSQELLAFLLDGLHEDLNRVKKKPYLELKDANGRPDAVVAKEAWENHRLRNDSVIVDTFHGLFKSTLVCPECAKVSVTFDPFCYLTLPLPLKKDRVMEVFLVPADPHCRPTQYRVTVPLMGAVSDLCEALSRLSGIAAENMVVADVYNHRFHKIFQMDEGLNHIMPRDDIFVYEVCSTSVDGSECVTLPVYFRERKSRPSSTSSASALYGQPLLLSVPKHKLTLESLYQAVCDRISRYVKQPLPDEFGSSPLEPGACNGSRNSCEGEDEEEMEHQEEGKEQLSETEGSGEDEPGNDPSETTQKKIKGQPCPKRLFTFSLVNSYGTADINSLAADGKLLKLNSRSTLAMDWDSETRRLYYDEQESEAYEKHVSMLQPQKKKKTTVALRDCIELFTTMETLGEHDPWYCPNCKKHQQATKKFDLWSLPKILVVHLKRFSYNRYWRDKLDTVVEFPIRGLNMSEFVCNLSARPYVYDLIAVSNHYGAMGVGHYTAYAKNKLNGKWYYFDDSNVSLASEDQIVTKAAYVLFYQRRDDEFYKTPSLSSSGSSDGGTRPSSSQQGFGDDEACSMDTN
How it was run: as §1

Measured: log2 ratio of Biotin-Ahx-Ub-VS probe labelling

Chain of USP34 (Q70CQ2 whole entry, the tested form may be a part): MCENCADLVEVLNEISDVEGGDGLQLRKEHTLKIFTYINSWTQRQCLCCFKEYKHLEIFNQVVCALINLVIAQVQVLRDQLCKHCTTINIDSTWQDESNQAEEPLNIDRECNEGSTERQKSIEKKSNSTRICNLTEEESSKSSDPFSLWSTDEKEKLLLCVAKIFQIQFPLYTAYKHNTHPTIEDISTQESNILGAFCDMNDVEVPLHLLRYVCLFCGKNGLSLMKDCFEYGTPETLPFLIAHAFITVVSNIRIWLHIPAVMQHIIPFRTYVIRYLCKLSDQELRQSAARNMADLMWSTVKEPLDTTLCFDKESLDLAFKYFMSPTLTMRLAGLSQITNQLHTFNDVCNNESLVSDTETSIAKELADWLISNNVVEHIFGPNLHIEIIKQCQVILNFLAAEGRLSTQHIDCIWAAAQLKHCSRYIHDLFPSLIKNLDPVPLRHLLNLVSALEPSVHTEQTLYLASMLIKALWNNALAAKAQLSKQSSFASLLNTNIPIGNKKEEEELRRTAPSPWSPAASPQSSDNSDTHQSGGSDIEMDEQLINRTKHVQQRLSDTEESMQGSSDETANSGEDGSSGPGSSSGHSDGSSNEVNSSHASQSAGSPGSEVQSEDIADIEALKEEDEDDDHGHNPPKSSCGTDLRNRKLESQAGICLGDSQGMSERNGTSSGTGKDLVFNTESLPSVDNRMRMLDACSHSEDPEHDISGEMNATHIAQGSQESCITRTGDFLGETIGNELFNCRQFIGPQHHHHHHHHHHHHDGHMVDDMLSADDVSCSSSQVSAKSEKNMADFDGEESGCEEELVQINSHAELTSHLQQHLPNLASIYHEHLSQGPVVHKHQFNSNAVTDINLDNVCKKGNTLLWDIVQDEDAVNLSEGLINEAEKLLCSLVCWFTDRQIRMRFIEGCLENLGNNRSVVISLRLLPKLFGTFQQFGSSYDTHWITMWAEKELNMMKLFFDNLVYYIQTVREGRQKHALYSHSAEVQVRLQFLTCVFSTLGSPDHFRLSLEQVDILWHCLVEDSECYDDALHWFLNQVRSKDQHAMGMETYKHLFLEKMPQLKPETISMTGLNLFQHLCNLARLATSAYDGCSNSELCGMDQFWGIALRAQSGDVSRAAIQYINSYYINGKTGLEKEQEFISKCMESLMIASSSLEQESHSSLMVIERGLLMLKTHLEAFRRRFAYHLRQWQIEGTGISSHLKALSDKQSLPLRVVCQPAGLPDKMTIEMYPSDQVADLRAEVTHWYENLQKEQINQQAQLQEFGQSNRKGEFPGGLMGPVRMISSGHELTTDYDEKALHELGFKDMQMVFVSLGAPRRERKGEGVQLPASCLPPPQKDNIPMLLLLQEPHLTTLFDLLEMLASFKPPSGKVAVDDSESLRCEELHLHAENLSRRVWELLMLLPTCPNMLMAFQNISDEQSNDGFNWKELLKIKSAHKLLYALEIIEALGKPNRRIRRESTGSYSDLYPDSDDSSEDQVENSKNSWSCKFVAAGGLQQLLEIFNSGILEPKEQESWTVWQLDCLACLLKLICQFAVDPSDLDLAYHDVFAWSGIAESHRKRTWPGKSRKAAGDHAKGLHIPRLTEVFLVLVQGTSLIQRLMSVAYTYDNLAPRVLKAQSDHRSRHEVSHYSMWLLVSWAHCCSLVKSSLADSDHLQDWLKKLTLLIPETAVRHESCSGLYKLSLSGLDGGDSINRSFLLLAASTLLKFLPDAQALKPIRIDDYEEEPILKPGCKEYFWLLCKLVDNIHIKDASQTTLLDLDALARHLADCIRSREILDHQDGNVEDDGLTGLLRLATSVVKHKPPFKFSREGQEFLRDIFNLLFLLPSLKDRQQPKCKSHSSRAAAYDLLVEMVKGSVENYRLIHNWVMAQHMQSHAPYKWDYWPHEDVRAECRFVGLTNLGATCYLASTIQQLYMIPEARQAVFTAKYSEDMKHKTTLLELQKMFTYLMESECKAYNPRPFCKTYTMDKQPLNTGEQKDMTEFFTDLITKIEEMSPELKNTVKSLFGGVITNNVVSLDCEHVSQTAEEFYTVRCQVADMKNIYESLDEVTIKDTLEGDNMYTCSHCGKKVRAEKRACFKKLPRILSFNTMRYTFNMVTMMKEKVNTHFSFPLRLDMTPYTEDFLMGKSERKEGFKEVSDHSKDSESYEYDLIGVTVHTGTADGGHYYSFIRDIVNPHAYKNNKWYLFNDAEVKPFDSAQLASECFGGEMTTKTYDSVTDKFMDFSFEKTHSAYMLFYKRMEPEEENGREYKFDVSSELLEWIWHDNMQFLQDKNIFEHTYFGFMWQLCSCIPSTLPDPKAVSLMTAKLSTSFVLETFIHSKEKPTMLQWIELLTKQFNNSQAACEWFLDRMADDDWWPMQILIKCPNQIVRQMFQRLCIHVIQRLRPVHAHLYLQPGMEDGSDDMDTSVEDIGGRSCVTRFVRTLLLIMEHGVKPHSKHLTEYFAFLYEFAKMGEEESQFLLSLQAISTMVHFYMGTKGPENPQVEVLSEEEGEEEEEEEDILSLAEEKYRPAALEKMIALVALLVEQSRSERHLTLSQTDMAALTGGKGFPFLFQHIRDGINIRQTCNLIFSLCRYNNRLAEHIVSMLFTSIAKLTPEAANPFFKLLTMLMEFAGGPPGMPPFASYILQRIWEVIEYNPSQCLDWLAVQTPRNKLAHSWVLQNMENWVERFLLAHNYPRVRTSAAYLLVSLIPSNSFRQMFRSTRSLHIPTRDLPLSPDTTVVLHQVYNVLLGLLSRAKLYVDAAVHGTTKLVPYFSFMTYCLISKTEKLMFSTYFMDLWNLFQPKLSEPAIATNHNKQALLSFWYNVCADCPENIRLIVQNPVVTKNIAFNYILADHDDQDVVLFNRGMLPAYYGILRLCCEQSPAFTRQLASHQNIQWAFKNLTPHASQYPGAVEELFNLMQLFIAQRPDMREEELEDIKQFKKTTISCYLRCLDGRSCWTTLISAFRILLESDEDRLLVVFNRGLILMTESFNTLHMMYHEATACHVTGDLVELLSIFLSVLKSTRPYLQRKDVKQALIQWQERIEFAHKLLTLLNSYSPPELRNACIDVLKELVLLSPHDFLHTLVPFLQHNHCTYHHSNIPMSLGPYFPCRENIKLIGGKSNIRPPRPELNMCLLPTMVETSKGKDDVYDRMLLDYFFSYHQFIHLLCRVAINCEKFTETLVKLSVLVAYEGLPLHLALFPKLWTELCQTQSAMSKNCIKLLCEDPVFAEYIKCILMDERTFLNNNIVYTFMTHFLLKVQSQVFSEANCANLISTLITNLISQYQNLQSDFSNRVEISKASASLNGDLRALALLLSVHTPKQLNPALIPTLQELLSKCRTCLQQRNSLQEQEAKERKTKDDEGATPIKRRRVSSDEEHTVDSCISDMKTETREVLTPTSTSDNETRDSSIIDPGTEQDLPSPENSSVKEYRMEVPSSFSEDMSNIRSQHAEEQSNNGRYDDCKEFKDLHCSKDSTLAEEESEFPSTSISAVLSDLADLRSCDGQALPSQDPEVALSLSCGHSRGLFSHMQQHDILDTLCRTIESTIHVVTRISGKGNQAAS

CC(NC(=O)CCl)c1cccc(Cl)c1 (stereo not given)
inactive: [1] -0.653 | [2] -0.283 | [3] -0.175 | [4] -0.294 | [5] -0.239
